Consider nine molecules from PubChem BioAssay (NCI).

Structures are written as SMILES. About 83,000 compounds went through this panel and 20% of them were active in at least one assay; those are over-represented in the sample as a whole.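 Each cell line was grown in a 96-well plate and treated with one concentration of compound for 48 hours. Values below 10 were considered active.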 A number with no mark means an inactive call. Active and inactive are the calls of the source.

Test systems include SK-MEL-2 melanoma; EKVX NSCLC; SN12C renal; UO-31 renal; TK-10 renal; ACHN renal; CAKI-1 renal; A498 renal; MOLT-4 leukemia; RPMI-8226 leukemia; OVCAR-8 ovarian; OVCAR-5 ovarian; OVCAR-4 ovarian; SK-OV-3 ovarian; IGROV1 ovarian; OVCAR-3 ovarian; HS 578T breast; NCI/ADR-RES ovarian; SR leukemia.
Common to all, as to experiment: NCI-60 one-dose screen, 48 h (100 = growth as untreated, 0 = no growth, -100 = all killed)
Holding throughout (details): 10 µM unless noted

In the case of `CC(C)(C)c1ccc(/C=C/C(=O)Nc2ccc(O)cc2)cc1`, the growth in the test on SK-MEL-2 melanoma was 94.6%; in the test with EKVX NSCLC it was 89.2%; in the test with SN12C renal, 61.8%; in the test on UO-31 renal, 31.6%; in the test with TK-10 renal it was 103%; in the test on ACHN renal, 60.6%. Also, the growth with CAKI-1 renal is 61.7%; with A498 renal, 103%; in the test with MOLT-4 leukemia it was 29.4%; with RPMI-8226 leukemia, 59.8%; in the test on OVCAR-8 ovarian, 45.7%; with OVCAR-5 ovarian it was 89.8%. For the same molecule, the growth is 73.8% with OVCAR-4 ovarian; 96.8% in the test with SK-OV-3 ovarian; 62.2% in the test with IGROV1 ovarian; 60.4% in the test on OVCAR-3 ovarian; 80.4% with HS 578T breast; 59.9% with NCI/ADR-RES ovarian.

As for `C[C@H](NC(=O)[C@@H]1CSSC[C@@H](NC(=O)c2nc3ccccc3cc2O)C(=O)NCC(=O)N1C)c1ccccc1`, the growth with SK-MEL-2 melanoma is 62.2%; in the test with EKVX NSCLC, 42%; with SN12C renal it was -17.7% (active); with UO-31 renal it was 63.8%; in the test on TK-10 renal it was 59.9%; in the test with ACHN renal, 44.7%. For the same molecule, the growth is 83.2% with CAKI-1 renal; 112% in the test with A498 renal; -8.45% (active) in the test on MOLT-4 leukemia; -17.5% (active) in the test with SR leukemia; 26.3% in the test with OVCAR-8 ovarian; 45.6% in the test with OVCAR-5 ovarian. Besides, the growth with OVCAR-4 ovarian was 94.3%; with SK-OV-3 ovarian it was 71.7%; in the test with IGROV1 ovarian, 71.6%; in the test on OVCAR-3 ovarian, -51.4% (active); in the test on HS 578T breast, 33%; with NCI/ADR-RES ovarian it was 91.5%.

Consider `CC(=O)OC1CCC2(C)C(=CC3C4CCC(=O)C4(C)CCC32)C1` (stereo not drawn), for which the growth in the test on SK-MEL-2 melanoma was 93%; in the test with EKVX NSCLC, 109%; in the test with SN12C renal, 96.4%; with UO-31 renal, 96.2%; in the test with TK-10 renal, 108%; in the test on ACHN renal, 101%. The growth was 101% in the test with CAKI-1 renal; 154% with A498 renal; 103% with MOLT-4 leukemia; 89.3% in the test with RPMI-8226 leukemia; 97.3% in the test with OVCAR-8 ovarian; 100% in the test on OVCAR-5 ovarian. Moreover, the growth was 103% in the test on OVCAR-4 ovarian; 105% in the test with SK-OV-3 ovarian; 105% in the test on IGROV1 ovarian; 109% with OVCAR-3 ovarian; 119% in the test on HS 578T breast; 104% in the test on NCI/ADR-RES ovarian.

On to `O=C(O)c1ccc2c(c1)CCC2`, for which the growth was 95.8% with SK-MEL-2 melanoma; 117% in the test with EKVX NSCLC; 103% in the test with SN12C renal; 94.4% in the test on UO-31 renal; 107% in the test on TK-10 renal; 104% with ACHN renal. The growth was 101% in the test on CAKI-1 renal; 139% in the test with A498 renal; 91.1% in the test with MOLT-4 leukemia; 107% in the test on OVCAR-8 ovarian; 105% with OVCAR-5 ovarian; 107% in the test on OVCAR-4 ovarian. Also, the growth in the test with SK-OV-3 ovarian is 107%; in the test with IGROV1 ovarian, 103%; in the test on HS 578T breast it was 134%; in the test with NCI/ADR-RES ovarian it was 111%.

In the case of `C[n+]1cccc(CC(=O)NO)c1`, the growth in the test on SK-MEL-2 melanoma was 100%; in the test on EKVX NSCLC, 102%; in the test on SN12C renal, 94.7%; in the test on UO-31 renal, 97.3%; in the test on TK-10 renal, 94.8%; in the test with ACHN renal, 98.4%. The growth in the test with CAKI-1 renal was 104%; with A498 renal it was 115%; with SR leukemia, 98.4%; in the test with OVCAR-8 ovarian, 95.3%; with OVCAR-5 ovarian, 110%; in the test on OVCAR-4 ovarian, 106%. The growth was 90.9% in the test with SK-OV-3 ovarian; 101% in the test with IGROV1 ovarian; 110% in the test with OVCAR-3 ovarian; 101% with HS 578T breast; 105% in the test on NCI/ADR-RES ovarian.

Turning to `COc1ccc(Cl)cc1NC(=O)C(Br)C(Br)C(=O)O` (stereo not drawn), the growth is -24.7% (active) in the test with SK-MEL-2 melanoma; 90.9% with EKVX NSCLC; 59.3% in the test with SN12C renal; 71.2% in the test with UO-31 renal; 111% in the test with TK-10 renal; 78.7% in the test with ACHN renal. Also, the growth in the test on CAKI-1 renal is 96.3%; in the test with A498 renal, 86.6%; in the test on MOLT-4 leukemia, 16.9%; in the test on RPMI-8226 leukemia, 11.7%; in the test with OVCAR-8 ovarian, 45.3%; in the test on OVCAR-5 ovarian it was 122%. The growth with OVCAR-4 ovarian is 30.5%; in the test on SK-OV-3 ovarian, 101%; with IGROV1 ovarian it was -14.4% (active); with OVCAR-3 ovarian, 9.69% (active); with HS 578T breast it was 86.3%; with NCI/ADR-RES ovarian, -13.8% (active).

Take `Clc1cccc(Cl)c1/C=C/c1cc(/C=C/c2c(Cl)cccc2Cl)[nH]n1`: the growth with SK-MEL-2 melanoma was 32.4%; with EKVX NSCLC, 42%; in the test on SN12C renal it was 40.4%; in the test on UO-31 renal, 51%; in the test with TK-10 renal, 52.2%; with ACHN renal it was 48.9%. Besides, the growth is 30.1% in the test with CAKI-1 renal; 19% in the test with A498 renal; 24.7% in the test with SR leukemia; 21.8% in the test on RPMI-8226 leukemia; 31.1% in the test on OVCAR-8 ovarian; 33.4% with OVCAR-5 ovarian. The growth was 54.6% in the test with OVCAR-4 ovarian; 44.4% with SK-OV-3 ovarian; 48% with IGROV1 ovarian; -16.5% (active) in the test with OVCAR-3 ovarian; 45.5% in the test with HS 578T breast; 4.02% (active) in the test with NCI/ADR-RES ovarian.

As for `COc1ccc(C(=O)COc2ccc(/C=C3\Oc4ccccc4C3=O)cc2)cc1`, the growth with SK-MEL-2 melanoma was 103%; in the test with EKVX NSCLC, 99%; in the test with SN12C renal it was 97.2%; in the test on UO-31 renal, -44.4% (active); in the test with TK-10 renal, 136%; in the test with ACHN renal, 101%. Moreover, the growth was 91% in the test on CAKI-1 renal; 106% in the test on A498 renal; 81.7% with MOLT-4 leukemia; 108% with SR leukemia; 98.9% with OVCAR-8 ovarian; 96.8% in the test with OVCAR-5 ovarian. Further, the growth in the test on OVCAR-4 ovarian is 99.2%; in the test with SK-OV-3 ovarian, 103%; in the test on OVCAR-3 ovarian, 102%; in the test on HS 578T breast, 100%; in the test on NCI/ADR-RES ovarian it was 91.8%.

Turning to `CNS(=O)(=O)c1n[nH]nc1-c1cc(C(C)(C)C)c(O)c(C(C)(C)C)c1`, the growth in the test with SK-MEL-2 melanoma was 104%; with EKVX NSCLC, 89.8%; with SN12C renal, 103%; in the test on UO-31 renal it was 84.2%; with TK-10 renal, 111%; in the test with ACHN renal, 98.7%. Further, the growth is 95.1% in the test on CAKI-1 renal; 100% in the test on A498 renal; 96.9% with MOLT-4 leukemia; 98.6% in the test with SR leukemia; 100% with OVCAR-8 ovarian; 111% in the test with OVCAR-5 ovarian. For the same molecule, the growth in the test on OVCAR-4 ovarian is 100%; in the test on SK-OV-3 ovarian, 92.9%; in the test with IGROV1 ovarian, 103%; with OVCAR-3 ovarian, 112%; in the test on HS 578T breast, 102%; with NCI/ADR-RES ovarian it was 105%.
